Compounds without any hit were thinned out: in the full panel of roughly 79,000, 15% have a hit. Active and inactive are the calls of the source. Cut-off read from the data, not from the text of the source: active = growth inhibition above about 70%; inactive = the rest.
Tests used:
[1] = NCI Yeast Anticancer Drug Screen. Data for the rad52 strain (AID 147);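 note: 0% = growth of vehicle-treated control cultures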; conditions: S. cerevisiae rad52 mutant growth inhibition, hits give high values
How it was run: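 DNA repair-defective yeast; compound exposure; growth scored against vehicle controls.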

[2] = NCI Yeast Anticancer Drug Screen. Data for the wt1 strain (AID 149);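 note: 0% = growth of vehicle-treated wt1 cultures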; conditions: S. cerevisiae wt1 strain (SPY 50644) growth inhibition, hits give high values
How it was run: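 wt1 strain grown with compound or vehicle; inhibition taken from the growth difference.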

[3] = NCI Yeast Anticancer Drug Screen. Data for the rad50EPP+ strain (AID 151);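 note: 0% = growth of vehicle-treated control cultures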; conditions: S. cerevisiae rad50 mutant strain, hits give high values
How it was run: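 rad50EPP+ yeast treated with test compounds. Readout: growth vs vehicle control.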

[4] = NCI Yeast Anticancer Drug Screen. Data for the mgt1 strain (AID 153); conditions: S. cerevisiae mgt1 mutant growth inhibition, hits give high values
How it was run: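 Growth inhibition relative to vehicle controls was scored for the mgt1 yeast strain after compound exposure.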

[5] = NCI Yeast Anticancer Drug Screen. Data for the rad50 strain (AID 155);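 note: 0% = growth of vehicle-only cultures of the same strain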; conditions: S. cerevisiae rad50 strain growth inhibition, hits give high values
How it was run: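 DNA repair mutant yeast, compound exposure, growth read-out; inhibition is taken relative to vehicle.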

[6] = NCI Yeast Anticancer Drug Screen. Data for the mec2-1 strain (AID 157); conditions: S. cerevisiae mec2-1 strain, hits give high values
How it was run: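 Growth inhibition is read against vehicle-treated controls after compound exposure of the mec2-1 yeast strain, which is defective in DNA damage repair or cell cycle control.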

[7] = NCI Yeast Anticancer Drug Screen. Data for the rad14 strain (AID 159);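 note: 0% = growth of vehicle-treated control cultures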; conditions: S. cerevisiae rad14 strain growth inhibition, hits give high values
How it was run: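 DNA repair-defective yeast, compound-exposed; % growth inhibition derived by comparison with vehicle-treated controls.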

[8] = NCI Yeast Anticancer Drug Screen. Data for the sgs1 mgt1 strain (AID 161);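 note: 0% = growth of cultures given vehicle only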; conditions: S. cerevisiae sgs1 mgt1 strain, hits give high values
How it was run: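 Percent growth inhibition was derived by comparing compound-exposed mutant yeast with vehicle-exposed cultures. The strain carries alterations in DNA damage repair.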

[9] = NCI Yeast Anticancer Drug Screen. Data for the CLN2oe strain (AID 163);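 note: 0% = growth of vehicle-only control cultures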; conditions: S. cerevisiae CLN2oe strain, hits give high values
How it was run: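 Compound-treated yeast; growth vs vehicle ctrl = % inhibition. Genetically altered strain (cell-cycle control).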

[10] = NCI Yeast Anticancer Drug Screen. Data for the cln2 rad14 strain (AID 165);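 note: 0% = growth equal to vehicle treated cultures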; conditions: S. cerevisiae cln2 rad14 strain, hits give high values
How it was run: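 Growth inhibition, relative to vehicle-treated controls, is the read-out. The test organism is a yeast strain with defined genetic alterations, cln2 rad14.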

[11] = NCI Yeast Anticancer Drug Screen. Data for the bub3 strain (AID 167); conditions: S. cerevisiae bub3 mutant strain, hits give high values
How it was run: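 In this screen, a yeast mutant lacking normal mitotic checkpoint function is challenged with compound. Relative growth versus vehicle gives the inhibition value.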

[12] = NCI Yeast Anticancer Drug Screen. Data for the wt2 strain (AID 169);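 note: 0% = growth of vehicle-treated yeast cultures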; conditions: S. cerevisiae wt2 strain growth inhibition, hits give high values
How it was run: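 Compound exposure of yeast; growth compared with vehicle controls; inhibition reported.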

[13] = NCI Yeast Anticancer Drug Screen. Data for the mlh1 strain (AID 171);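 note: 0% = growth of vehicle-treated control cultures of the same strain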; conditions: S. cerevisiae mlh1 strain growth inhibition, hits give high values
How it was run: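 Compounds are applied to a genetically altered yeast strain, and its growth is compared with that of vehicle-treated cultures to give percent inhibition.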

[14] = NCI Yeast Anticancer Drug Screen. Data for the sgs1 strain (AID 173);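 note: 0% = growth of vehicle-only control cultures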; conditions: S. cerevisiae sgs1 mutant, hits give high values
How it was run: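 Compounds applied to genetically altered yeast; growth compared with vehicle-treated cultures to give % inhibition.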

[15] = NCI Yeast Anticancer Drug Screen. Data for the mlh1 rad18 strain (AID 175); conditions: S. cerevisiae mlh1 rad18 strain growth inhibition, hits give high values
How it was run: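 Cells of a genetically altered yeast strain, deficient in DNA damage repair, were treated with compound. Their growth was then compared with that of vehicle-treated cultures to give inhibition.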

[16] = NCI Yeast Anticancer Drug Screen. Data for the rad18 strain (AID 177); conditions: S. cerevisiae rad18 mutant growth inhibition, hits give high values
How it was run: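 Compounds are applied to a repair-deficient yeast strain, and growth is compared with that of vehicle-treated cultures to give percent inhibition.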

[17] = at 5.0 µM (retest, dose inferred, filed as 0.5)
[18] = at 50.0 µM (retest, dose inferred, filed as 5.0)

Measured: growth inhibition

N#C/C(=C/c1c(Cl)cccc1Cl)C(N)=O
inactive: [1]; at 1.2 µM 0% | [1]; at 3.7 µM 5% | [1]; at 11.0 µM 13% | [1]; at 33.0 µM 63% | [2]; at 1.2 µM 13% | [2]; at 3.7 µM 13% | [2]; at 11.0 µM 10% | [2]; at 33.0 µM 47% | [3]; at 1.2 µM -24% | [3]; at 3.7 µM -29% | [3]; at 11.0 µM -30% | [3]; at 33.0 µM -24% | [3]; at 100.0 µM 57% | [4]; at 1.2 µM -4% | [4]; at 3.7 µM -15% | [4]; at 11.0 µM 1% | [4]; at 33.0 µM 63% | [5]; at 1.2 µM -10% | [5]; at 3.7 µM 3% | [5]; [17] 47% | [5]; at 11.0 µM 3% | [5]; at 33.0 µM 69% | [6]; at 1.2 µM -26% | [6]; at 3.7 µM -8% | [6]; [17] 46% | [6]; at 11.0 µM -7% | [6]; at 33.0 µM 58% | [7]; at 1.2 µM -3% | [7]; at 3.7 µM -15% | [7]; at 11.0 µM -1% | [7]; at 33.0 µM 55% | [8]; [17] -1% | [9]; at 1.2 µM 9% | [9]; at 3.7 µM -2% | [9]; at 11.0 µM 3% | [9]; at 33.0 µM 18% | [10]; [17] 45% | [11]; at 1.2 µM -5% | [11]; at 3.7 µM 4% | [11]; [17] 37% | [11]; at 11.0 µM 14% | [11]; at 33.0 µM 65% | [12]; at 1.2 µM -16% | [12]; at 3.7 µM -2% | [12]; at 11.0 µM -2% | [12]; at 33.0 µM 58% | [13]; at 1.2 µM -16% | [13]; at 3.7 µM -15% | [13]; at 11.0 µM 0% | [14]; at 1.2 µM 15% | [14]; at 3.7 µM 9% | [14]; at 11.0 µM 21% | [15]; [17] 34% | [15]; at 50.0 µM 61.7% | [16]; at 1.2 µM -19% | [16]; at 3.7 µM -11% | [16]; at 11.0 µM 6%
active: [1]; at 100.0 µM 96% | [2]; at 100.0 µM 96% | [4]; at 100.0 µM 98% | [5]; at 50.0 µM 77.2% | [5]; at 100.0 µM 97% | [6]; at 50.0 µM 74.8% | [6]; at 100.0 µM 97% | [7]; at 100.0 µM 97% | [9]; at 100.0 µM 81% | [11]; [18] 96% | [11]; at 100.0 µM 97% | [12]; at 100.0 µM 96% | [13]; at 33.0 µM 71% | [13]; at 100.0 µM 97% | [14]; at 33.0 µM 74% | [14]; at 100.0 µM 98% | [15]; [18] 76% | [16]; at 33.0 µM 81% | [16]; at 100.0 µM 97%

Clc1cc(-c2ccccc2)nc2ccccc12
inactive: [1]; at 1.2 µM 6% | [1]; at 3.7 µM -1% | [1]; at 11.0 µM 0% | [1]; at 33.0 µM 34% | [2]; at 1.2 µM -10% | [2]; at 3.7 µM -15% | [2]; at 11.0 µM -17% | [2]; at 33.0 µM 24% | [3]; at 1.2 µM 7% | [3]; at 3.7 µM 27% | [3]; at 11.0 µM 56% | [4]; at 1.2 µM 13% | [4]; at 3.7 µM 32% | [4]; at 11.0 µM 36% | [5]; at 1.2 µM 6% | [5]; at 3.7 µM 10% | [5]; [17] 68% | [5]; at 11.0 µM 2% | [5]; at 33.0 µM 36% | [6]; at 1.2 µM -18% | [6]; at 3.7 µM -8% | [6]; at 11.0 µM -14% | [6]; at 33.0 µM 33% | [6]; at 50.0 µM 44.4% | [7]; at 1.2 µM 1% | [7]; at 3.7 µM 2% | [7]; at 11.0 µM 1% | [7]; at 33.0 µM 46% | [8]; [17] -23% | [9]; at 1.2 µM 5% | [9]; at 3.7 µM 3% | [9]; at 11.0 µM -8% | [9]; at 33.0 µM 28% | [9]; at 100.0 µM 54% | [10]; [17] 40% | [11]; at 1.2 µM 11% | [11]; at 3.7 µM 23% | [11]; [17] 27% | [11]; at 11.0 µM 34% | [11]; at 33.0 µM 60% | [12]; at 1.2 µM -11% | [12]; at 3.7 µM -3% | [12]; at 11.0 µM 0% | [12]; at 33.0 µM 47% | [13]; at 1.2 µM 20% | [13]; at 3.7 µM 27% | [13]; at 11.0 µM 24% | [13]; at 33.0 µM 61% | [14]; at 1.2 µM -9% | [14]; at 3.7 µM -12% | [14]; at 11.0 µM -9% | [14]; at 33.0 µM 42% | [15]; [17] 47% | [15]; at 50.0 µM 31.4% | [16]; at 1.2 µM 16% | [16]; at 3.7 µM 9% | [16]; at 11.0 µM 25% | [16]; at 33.0 µM 59%
active: [1]; at 100.0 µM 75% | [2]; at 100.0 µM 71% | [3]; at 33.0 µM 77% | [3]; at 100.0 µM 90% | [4]; at 33.0 µM 80% | [4]; at 100.0 µM 97% | [5]; [18] 90% | [5]; at 50.0 µM 75.3% | [5]; at 100.0 µM 81% | [6]; [17] 77% | [6]; [18] 92% | [6]; at 100.0 µM 86% | [7]; at 100.0 µM 91% | [8]; [18] 88% | [10]; [18] 82% | [11]; [18] 93% | [11]; at 100.0 µM 93% | [12]; at 100.0 µM 86% | [13]; at 100.0 µM 95% | [14]; at 100.0 µM 82% | [15]; [18] 87% | [16]; at 100.0 µM 91%

CC[C@@]1(OC(=O)CCC(=O)O)C(=O)OCc2c1cc1n(c2=O)Cc2cc3ccccc3nc2-1
active: [1]; at 1.2 µM 78% | [1]; at 3.7 µM 87% | [1]; at 11.0 µM 92% | [1]; at 33.0 µM 95% | [1]; at 100.0 µM 94% | [2]; at 100.0 µM 90% | [3]; at 11.0 µM 79% | [3]; at 33.0 µM 85% | [3]; at 100.0 µM 89% | [4]; at 100.0 µM 89% | [5]; at 1.2 µM 79% | [5]; at 3.7 µM 86% | [5]; [17] 85% | [5]; at 11.0 µM 91% | [5]; at 33.0 µM 94% | [5]; [18] 94% | [5]; at 50.0 µM 80.7% | [5]; at 100.0 µM 94% | [6]; at 33.0 µM 89% | [6]; [18] 94% | [6]; at 50.0 µM 85.9% | [6]; at 100.0 µM 94% | [7]; at 100.0 µM 89% | [8]; [18] 91% | [8]; at 50.0 µM 76.3% | [10]; [18] 72% | [11]; [18] 89% | [11]; at 100.0 µM 86% | [12]; at 100.0 µM 87%
inactive: [2]; at 1.2 µM 4% | [2]; at 3.7 µM -2% | [2]; at 11.0 µM 7% | [2]; at 33.0 µM 57% | [3]; at 1.2 µM 14% | [3]; at 3.7 µM 47% | [4]; at 1.2 µM -6% | [4]; at 3.7 µM -2% | [4]; at 11.0 µM 9% | [4]; at 33.0 µM 59% | [6]; at 1.2 µM 6% | [6]; at 3.7 µM 6% | [6]; [17] 11% | [6]; at 11.0 µM 66% | [7]; at 1.2 µM 14% | [7]; at 3.7 µM -2% | [7]; at 11.0 µM 31% | [7]; at 33.0 µM 69% | [8]; [17] 30% | [10]; [17] 5% | [10]; at 50.0 µM 37.5% | [11]; at 1.2 µM -15% | [11]; at 3.7 µM -11% | [11]; [17] 16% | [11]; at 11.0 µM 4% | [11]; at 33.0 µM 62% | [11]; at 50.0 µM 64.2% | [12]; at 1.2 µM -13% | [12]; at 3.7 µM -19% | [12]; at 11.0 µM -7% | [12]; at 33.0 µM 69%

Reference: PubChem BioAssay (NCI)
